According to PubChem BioAssay (NCI):
This is part of a sample that, as a whole, favours compounds with a hit. Of some 83,000 tested, about 20% had one in any assay.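 Plates (96-well) were seeded with cells, treated with compound at one concentration, and incubated for 48 hours before percent growth was determined.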 The source made the active and inactive calls. Rule for the calls: active = growth percent below 10; inactive = the rest.

System: HL-60(TB) leukemia
Assay: NCI-60 one-dose screen, 48 h (100 = growth as untreated, 0 = no growth, -100 = all killed)
Conditions: 10 µM unless noted

| Compound | growth |
| --- | --- |
| COc1ccc(Oc2ccc(/C=C/C(=O)c3ccc(OC)c(OC)c3)cc2)cc1 | -61.4% (active) |
| O=[N+]([O-])c1cc2c(ccc3occc32)o1 | 5.05% (active) |
| COc1cc(NCCCCCN=C(N)NC(N)=NC(C)C)c2ncccc2c1 | 1.51% (active) |
| N=C(N)c1ccc(-c2ccc(-c3ccc(Cl)c(Cl)c3)s2)cc1 | -32% (active) |
| O=C(N/N=C/c1c(Cl)cccc1Cl)c1ccccc1Nc1cccc(C(F)(F)F)c1 | 95.3% (inactive) |
| Clc1cccc(Cc2cn3cc(-c4ccccc4)nc3s2)c1 | 66.1% (inactive) |
| O=C(Nc1ccc(-n2cc(-c3ccncc3)c(-c3ccc(Cl)c(O)c3)n2)cc1)c1ccc(Cl)c(C(F)(F)F)c1 | -29.1% (active) |
| Cc1ccc(-c2cn3cc([N+](=O)[O-])ccc3n2)cc1 | 47.7% (inactive) |
| CN1C(=O)N(C)C2(c3ccccc3)OC(=S)NC12c1ccccc1 (stereo not drawn) | 95.6% (inactive) |
| Cc1ccc(N=NC2C(=O)N(c3ccc(Cl)cc3)N(c3ccc(Cl)cc3)C2=O)cc1 | 103% (inactive) |
| COc1ccc(-c2nc3ncccn3c2-c2nc3ccc(Br)cc3[nH]2)cc1 | 81.3% (inactive) |
| O=C(CNCCN1CCOCC1)N1c2cccc3cccc(c23)N(C(=O)CNCCN2CCOCC2)C1c1cn(-c2ccccc2)nc1-c1cccc([N+](=O)[O-])c1 | 67.6% (inactive) |
| c1cc(-c2ccc3c(c2)OCO3)n2nccc2n1 | 98.4% (inactive) |
| Brc1ccc2[nH]cc(-c3nc(-c4c[nH]c5ccncc45)cs3)c2c1 | -55.4% (active) |
| COc1ccc(-c2nc3sccn3c2/C=C/C(=O)c2cc(OC)c(OC)c(OC)c2)cc1 | 56.5% (inactive) |
| Cc1ccc(C2CC(c3cccs3)=NN2c2ccc(S(N)(=O)=O)cc2)s1 (stereo not drawn) | 88.4% (inactive) |
| O=C1CC(c2ccsc2)c2snc(-c3ccc(Cl)cc3)c2N1 (stereo not drawn) | 12.9% (inactive) |

| Compound | growth |
| --- | --- |
| C/C(=C\CCc1ccsc1)CC/C=C(\C)CCCN1CCN(CCO)CC1 | -38.3% (active) |
| Cc1ccc(/C=C2\Oc3ccc(O)c(O)c3C2=O)cc1 | 14.7% (inactive) |
| CNS(=O)(=O)c1n[nH]nc1-c1cc(C(C)(C)C)c(O)c(C(C)(C)C)c1 | 95% (inactive) |
| O=C(CCCCCCN1CC(=O)N2[C@@H](C3CCCCC3)c3[nH]c4ccccc4c3C[C@H]2C1=O)NO | 5.7% (active) |
| COc1cccc(C2=NN3C(C2)c2ccccc2OC3c2ccc(/C=C3\SC(=O)NC3=O)cc2)c1 (stereo not drawn) | 100% (inactive) |
| NC(=NCc1ccccc1)C(N=Nc1ccccc1)C(=O)NCc1ccccc1 (stereo not drawn) | 72% (inactive) |
| Nc1ncn([C@@H]2O[C@H](CO)[C@@H](O)C2(F)F)c(=O)n1 | 25.2% (inactive) |
| O=c1oc2ccc(Br)cc2c(=O)n1-c1ccc(I)cc1F | -49.1% (active) |
| CN1CCN(CCCOc2ccc3nc(Nc4cc(Cl)cc(Cl)c4)ccc3c2)CC1 | -39.2% (active) |
| CCOC(=O)C1=C(C)NC(=O)NC1c1c(Cl)n(-c2ccccc2)c2ccccc12 (stereo not drawn) | 73.4% (inactive) |
| COc1cc2oc(-c3cccc(C(=O)Nc4ccc(Cl)cc4)c3)cc(=O)c2c(O)c1OC | 85.6% (inactive) |
| O=C1C=CC(=O)N1c1ccc(Cc2ccc(N3C(=O)C=CC3=O)cc2)cc1 | 9.02% (active) |
| CCOC(=O)C(CSC(c1ccccc1)(c1ccccc1)c1ccccc1)NC(=O)C(CSC(c1ccccc1)(c1ccccc1)c1ccccc1)NC(c1ccccc1)(c1ccccc1)c1ccccc1 (stereo not drawn) | 118% (inactive) |
| COc1ccc(OC)c(/C=C/c2nnc(Nc3ccc(Cl)cc3)o2)c1 | 80.6% (inactive) |
| CCCCCCCCCCCC(c1ccccc1)[N+](C)(C)C (stereo not drawn) | -30.5% (active) |
| COC(=O)c1c2c(c(C)[n+]([O-])c1C)C(=O)C(NCc1ccc(Br)cc1)=CC2=O | -19.9% (active) |
